aSyn 5UTR act – Activators via SNCA 5'UTR binding, MLPCN; alpha-synuclein 5'UTR reporter, activators screen; activity score, % (tested at 7.5 µM), hits read low; hit rate 7.1% among 300,000; AID 1814; in the data active = activity score below about -60%
Hits are given with their value; – = inactive. These entries were drawn from the full list.

SMILES | aSyn 5UTR act
Nn1c(SCC(=O)Nc2ccc(F)cc2F)nnc1C1CCCCC1 | -64
CN(C)/C=C/C(=O)c1cnc(-c2cccc(Cl)c2)s1 | -146
N/C(=N\OC(=O)C1CCCCC1)c1ccc(Cl)cc1 | -138.3
COc1cccc(NC(=O)c2ccc(CN3CCc4ccccc4C3)cc2)c1 | -104
O=C(N/N=C/c1cc2c(cc1Br)OCO2)c1c[nH]c2ccccc12 | -82
Cn1c(C(=O)Nc2ccc3c(c2)OCO3)cc2sccc21 | -245
O=C(Nc1ccc(S(=O)(=O)N2CCc3ccccc32)cc1)c1ccc2c(c1)OCO2 | -72.9
COc1cccc(C(=O)/C=C/Nc2ccc(NC(C)=O)cc2)c1 | -125
O=c1c2c3c(sc2ncn1/N=C/c1ccc([N+](=O)[O-])o1)CCCC3 | -89
COc1cc(C(=O)NC(=S)N(CCc2ccccc2)CCc2ccccc2)cc(OC)c1OC | –
Nc1c(-c2ccccc2)n[nH]c1-c1ccccc1 | -219
COc1ccc(/C=C/c2noc(-c3ccccc3O)n2)cc1 | -93.5
COc1ccc(C(=O)NCC(=O)c2ccccc2)cc1 | -102
Cc1ccc(NC(=O)C2C3CCCCC32)cc1[N+](=O)[O-] (configuration not stated) | -98.6
O=C(CNCc1ccc(Cl)cc1)Nc1ccc2c(c1)OCCO2 | -98.9
CC(=O)NC1=NC(=O)/C(=C/c2cc(C)n(-c3ccc(NC(C)=O)cc3)c2C)S1 | -80
Cn1c(SCc2ccccc2F)nnc1-c1ccccn1 | -123
CS(=O)(=O)Nc1ccc(C2=NN(S(C)(=O)=O)C(c3ccc4c(c3)OCO4)C2)cc1 (configuration not stated) | -207
COc1cc(C=O)ccc1OCc1cccc(Br)c1 | -152
O=C(/C(=C(\[O-])c1ccccc1)[n+]1ccc2ccccc2c1)c1ccccc1 | -71.7
COc1ccc(-c2noc(Cc3cccs3)n2)cc1 | -188
CCCc1cc(C(=O)Nc2ccccc2C(=O)OC)no1 | -71
Cc1ccc(Cl)c(N/C=C/C(=O)c2ccccc2)c1 | -144
COc1ccc(CCNC(=O)c2cc3c(=O)n4cccc(C)c4nc3n(CCCN3CCOCC3)c2=N)cc1 | -67
Cc1ccc(C2CCN(C(=O)Nc3ccccc3)C2)cc1 (configuration not stated) | -151
SMILES | aSyn 5UTR act
O=C(CN1CCCCC1)Nc1scc2c1c(=O)oc1ccccc12 | -134.3
O=C(O)C(=O)/C(=C\c1ccccc1)c1ccc2ccccc2n1 | -90
COc1ccc(C(=O)Nc2cc(Cl)cc(Cl)c2)c(OC)n1 | -114
Cc1noc(C)c1COc1ccc(C(=O)Nc2ncccc2O)cc1 | -67
COc1cccc(N2C(N)=NC(N)=NC2(C)C)c1 | –
CCOc1ccc(C(=O)Nc2ccc(N3CCN(C)CC3)cc2)cc1Br | -75
COc1cccc(/C=C/C(=O)OC(C)C(=O)Nc2c(C)n(C)n(-c3ccccc3)c2=O)c1 (configuration not stated) | -111.7
CN(C)c1ccc(P(=O)(Nc2ccccc2)N2CCOCC2)c(NC(=O)c2cccs2)c1 (configuration not stated) | -99.9
O=C(NCC(c1cccs1)N1CCOCC1)c1ccc(Cl)cc1 (configuration not stated) | -100
S=c1[nH]c(-c2ccc(Cl)cc2)cs1 | -76
CC(=O)Oc1ccc(-c2nc(-c3cccnc3)no2)cc1 | -93
CN(c1cccc(NC(=O)COc2ccc(Cl)cc2Cl)c1)S(C)(=O)=O | -131
Nc1c(C(=O)c2ccc(F)cc2)oc2ccccc12 | -137
CCCC(=O)c1ccc(N2CCOCC2)c(F)c1 | -97.4
Cc1c(Cl)c(C(=O)NNC(=S)Nc2ccccc2)nn1C | -102
CCn1nnnc1SCC(=O)c1ccc(C)cc1 | -66
CCOC(=O)c1c(C)[nH]c(C(=O)OCc2ccc(F)cc2)c1C | -170
COc1ccccc1Oc1ccc(N/C=C/C(=O)c2ccco2)cc1 | -199.1
COc1ccc(N(C(=O)c2cc3ccccc3oc2=O)C2C=CS(=O)(=O)C2)cc1 (configuration not stated) | -61.8
C/C(NC(=O)c1ccccc1F)=C1\C(=O)C[C@@H]2[C@H]1C2(C)C | -174
CC(=O)Nc1nc(-c2ccc3c(c2)CC(C)N3C(=O)C2CC2)c(C)s1 (configuration not stated) | -295.2
O=C(COC(=O)CNC(=O)c1ccccc1)Nc1nc(-c2ccccc2)cs1 | -71
CCn1c2ccccc2c2cc(NC(=O)c3cc(OC)cc(OC)c3)ccc21 | –
O=C(Cc1ccc(Cl)cc1)c1ccc(O)cc1 | -151
O=C(CCCCl)Oc1ccc2cc(-c3ccc4ccccc4n3)c(=O)oc2c1 | -125
SMILES | aSyn 5UTR act
COc1ccc(NC(=O)c2cc3ccccc3cc2O)cc1 | -118.6
Cn1c(-c2ccc3c(c2)OCO3)cnc1NCc1ccccc1 | -103.6
O=C(Nc1ccccc1-c1ccccc1)c1ccc(=O)[nH]n1 | -128
O=C(NC1CCCCC1)c1ccc2c(c1)OCCO2 | -82
COc1cc(C(=O)N/N=C/c2ccsc2C)cc(OC)c1OC | –
O=C(Nc1ccc(Nc2ccccc2)cc1)c1ccccc1 | -176
O=C(Nc1ccc2c(c1)OCO2)c1cc(-c2ccc(O)cc2)on1 | -158
Cc1ccc(C(=O)Nc2cccc(Oc3ccccc3)c2)o1 | -125.7
CC(C)(C)C(=O)Nc1nc(-c2ccccc2)ns1 | -146
COCCNc1oc(/C=C/c2ccccc2)nc1C#N | -146
COc1ccccc1/C=C/C(=O)c1ccc(NC(C)=O)cc1 | -205
COc1ccc(COc2ccsc2C(=O)Nc2ccc(Cl)c(Cl)c2)cc1 | -68
Cc1cc(C(=O)CSc2n[nH]c(N)n2)c(C)n1-c1ccc(F)cc1 | -83
CC(C)(C)c1csc(NC(=O)C2=COCCO2)n1 | -107.1
CC(=O)Cn1nnc2sc(-c3ccccc3)cc2c1=O | -90
CCOC(=O)N1CCN(S(=O)(=O)c2ccc(C(=O)NNc3nc4ccc(Cl)cc4s3)cc2)CC1 | –
O=C(CSc1ccccc1)Nc1ccc2c(c1)OCCO2 | -63
Cc1cccc2sc(N(CCN(C)C)C(=O)c3cc(Cl)sc3Cl)nc12 | -85
COC(=O)c1ccc2c(=O)[nH]c(CSc3nc(C)cs3)nc2c1 | -94
O=C(Nc1cccc(-c2cn3ccccc3n2)c1)c1cnccn1 | -87
O=C(Nc1ccc(F)cc1)c1ccccc1 | -83
CNc1oc(/C=C/c2ccccc2)nc1C#N | -275
CC(C)CN1C(=O)c2ccc(NC(=O)c3ccco3)cc2C1=O | -84
O=[N+]([O-])c1cc(C(F)(F)F)ccc1NCCOc1ccccc1 | -124
CCOC(=O)C1(Cc2cccc(OC)c2)CCCN(C(=O)CCc2cccnc2)C1 (configuration not stated) | -133
SMILES | aSyn 5UTR act
O=C(COc1ccc2ccc(=O)oc2c1)Nc1nccs1 | -84.7
N#Cc1ccccc1COc1ccc(/C=C/C(=O)O)cc1 | –
CCNC(=S)NNC(=O)c1cc(-c2cccc(C)c2)nc2ccccc12 | -115.6
Cc1ccc2c(c1)C(=O)C(=O)N2CCCOc1ccccc1 | -68
O=C(COc1ccccc1Cl)Nc1cc(Cl)ccc1O | -185
COc1ccccc1NC(=O)C(=O)N/N=C(\C)CC(=O)Nc1ccc(OCc2ccccc2)cc1 | -62
Cc1c(C(=O)N2C[C@@H](C)O[C@@H](C)C2)oc2c(F)cccc12 | -73.4
Cc1ccsc1C(=O)Nc1ccc(OCc2ccccc2)cc1 | -191
O=C(Nc1csc(Cl)c1)c1ccccc1 | -161
COc1cccc(N/C=C/C(=O)c2ccc(OC)c(OC)c2)c1 | -97
Cc1cccc(-c2nc3ccccc3c(=O)[nH]2)c1 | -111
O=C(/C=C/c1ccco1)Nc1cccnc1 | -122
CCOC(=O)c1c(C)[nH]c(C(=O)OCc2ccccc2F)c1C | -110
O=C(Nc1ccccc1OC(=O)c1ccc(Cl)cc1)c1ccc(Cl)cc1 | -343
O=C(CN1C(=O)c2ccccc2S1(=O)=O)c1ccccc1F | –
CC1CCN(C(=O)CSc2nc3ccccc3s2)CC1 | -153.7
COc1ccc(CNC(=O)c2c(C)oc3c2C(=O)c2ccccc2C3=O)cc1 | –
CSc1cccc(NC(=O)/C=C/c2ccc(Cl)cc2)c1 | -160
CN(C)c1ncnc2c1ncn2C1OC(CO)C(O)C1O (configuration not stated) | –
